Assay outcomes (PubChem BioAssay)
PKM2 act: qHTS Assay for Activators of Human Muscle isoform 2 Pyruvate Kinase | purified PKM2, Kinase-Glo ATP luminescence, activation; response scale: 0% is enzyme alone, no compound | Pyruvate kinase PKM (Homo sapiens), P14618 | AID 1631, 2009 | Potency, µM (series often up to 57.5 µM), actives largely listed as activators | 260,000 tested, 0.34% active; note: nearly all actives have a fitted effect of over 55% in size
Target sequence (P14618 whole entry, looked up, canonical isoform): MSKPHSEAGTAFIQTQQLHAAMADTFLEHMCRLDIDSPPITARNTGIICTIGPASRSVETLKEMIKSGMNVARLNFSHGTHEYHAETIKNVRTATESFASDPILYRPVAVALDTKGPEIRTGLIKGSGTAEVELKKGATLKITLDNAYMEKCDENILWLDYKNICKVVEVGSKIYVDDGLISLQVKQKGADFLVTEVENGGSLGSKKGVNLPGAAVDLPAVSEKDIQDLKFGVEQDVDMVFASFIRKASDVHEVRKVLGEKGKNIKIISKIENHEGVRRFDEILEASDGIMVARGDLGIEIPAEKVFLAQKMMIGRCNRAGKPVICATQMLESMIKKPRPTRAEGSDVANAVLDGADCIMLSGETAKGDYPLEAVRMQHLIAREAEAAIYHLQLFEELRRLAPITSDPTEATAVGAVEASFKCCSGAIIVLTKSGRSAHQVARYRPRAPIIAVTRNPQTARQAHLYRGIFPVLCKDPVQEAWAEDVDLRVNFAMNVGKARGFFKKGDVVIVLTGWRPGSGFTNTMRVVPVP
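Purified hPK-M2 (>95%) run at intermediate activity with 0.1 mM ADP and 0.5 mM PEP in 50 mM imidazole pH 7.2, KCl, MgCl2; 1 h room temperature. ATP formed read by Kinase-Glo luminescence; normalized to uninhibited and no-enzyme controls.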
Vif-APOBEC3G blk: qHTS for Inhibitors of Vif-A3G Interactions: qHTS; DNA dC->dU-editing enzyme APOBEC-3G (Homo sapiens), Q9HC16; AID 602310, 2012; HeLa A3G-eYFP + Vif (tagged APOBEC3G with the HIV-1 protein that degrades it), YFP fluorescence, overnight; Potency, µM (doses to about 46.1 µM), hits mostly inhibitors; 410,000 tested, 0.076% active; note: nearly all actives have a fitted effect of over 60% in size
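Read-out is eYFP fluorescence (Ex 488/Em 500-530) from Vif-expressing HeLa A3G-eYFP cells; more signal means A3G escaped Vif-mediated degradation. Cells plated overnight, compound pinned in, incubated overnight at 37 deg C.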
IL-2 act: qHTS of IL-2 Activators; IL-2 activation reporter assay, cell-based qHTS; stimulated with anti-CD3/CD4/CD28 beads; in transgenic mouse T cells; activation, % (series mostly up to about 46 µM); 360,000 tested, 0.065% active; in the data active = activation above about 50%; inconclusive = mostly about 30% to 49%
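Unstimulated transgenic mouse T cells preincubated 60 min with compound, then stimulated with anti-CD3/anti-CD4-coated beads plus anti-CD28 for 18 h at 37 degrees C. IL-2 response read as EGFP and DsRed fluorescence by plate cytometry.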
Vif-A3F inh: qHTS for Inhibitors of Vif-A3F Interactions: qHTS | 390,000 tested, 0.2% active | AID 602313, 2012 | HeLa A3F-eYFP + Vif (tagged APOBEC3F with the HIV-1 protein that degrades it), YFP fluorescence increase | Potency, µM (top dose mostly 46.1 µM); note: nearly all actives have a fitted effect of over 65% in size
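HeLa cells stably expressing A3F-eYFP plus Vif, plated and incubated overnight at 37 deg C, then exposed to compounds overnight at 37 deg C. Blocked degradation read as raised yellow fluorescence (Ex 488/Em 500-530).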
GoLoco inh red: qHTS Assay for Inhibitors of RGS12 GoLoco Motif Activity (Red Fluorophore); Guanine nucleotide-binding protein G(i) subunit alpha-1 (Homo sapiens), P63096; Gai1:RGS12 GoLoco peptide FP, rhodamine, 10 min; Potency, µM (titrated, usually from 61.6 µM), actives largely listed as inhibitors; 230,000 tested, 0.44% active; active = well fitted inhibition curve with a large enough effect, not every such curve was filed as active; inactive = no such curve, though single readings can be large or run the other way; note: nearly all actives have a fitted effect of over 30% in size
KAT2A inh: qHTS Assay for Inhibitors of GCN5L2. 390,000 tested, 0.21% active. Potency, µM (series often up to 58.9 µM), actives largely listed as inhibitors. GCN5L2 HAT assay, ThioGlo1 CoA-SH fluorescence. Histone acetyltransferase KAT2A (Homo sapiens), Q92830
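Fluorescence readout, Ex340nm/Em540nm: ThioGlo1 (50uM final) reacts with free CoA thiol released as 20nM GCN5L2 acetylates H3(1-25) peptide (75uM) using acetyl-CoA (70uM). Compound and enzyme sat 15 min beforehand; 20 min room-temperature reaction.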
Numbers stand for hits; n = inactive; u = inconclusive; x = no result shown. The list is not random: actives were taken first. Their share in the collection is about 0.77%. Unless noted, calls come from the whole dose curve; as a rule, active = well fitted curve in the direction sought with a large enough effect; inconclusive = small, poorly fitted or top-dose-only effect, or another doubt; inactive = no such curve, though single readings can be large; an effect the other way counts as inactive or inconclusive.

SMILES	PKM2 act	Vif-APOBEC3G blk	IL-2 act	Vif-A3F inh	GoLoco inh red	KAT2A inh
CCN(CC)S(=O)(=O)c1ccc2c(c1)nc(SCc1nc3ccsc3c(=O)[nH]1)n2CC	12.6µM	n	n	n	n	n
CC1=C(C(=O)N(C)C)CC(CC(=O)NC2CCCCC2)C(=O)N1Cc1ccc(C(C)(C)C)cc1 (centres undefined)	x	n	n	n	x	x
O=C(Cn1cnnn1)Nc1cccc(S(=O)(=O)N2CCCCC2)c1	n	n	n	n	n	n
Cc1ccc(C)n1Cc1ccc(C(=O)O)cc1	n	n	n	n	n	15.8µM
COc1ccc(-c2nc3ccccc3c(=O)n2CCCn2ccnc2)cc1	n	n	n	n	n	n
COc1cc(C2Nc3cc(C)c(C)cc3NC3=C2C(=O)CC(C)(C)C3)ccc1OC(C)=O (centres undefined)	n	n	n	n	x	n
COC(=O)c1ccc2c(c1)nc(C)n2CCO	n	n	n	n	n	n
COc1cc2cc(C)c(SCC(=O)N3CCN(C(=O)c4ccco4)CC3)nc2cc1OC	17.8µM	n	n	n	n	n
COc1ccc(N)c2c1C(=O)c1ccccc1C2=O	n	n	n	n	n	n
Cn1cc(/C=C2\SC(=O)N(c3ccc(O)cc3)C2=O)c2ccccc21	n	n	n	u	n	n
CN(C)c1ccc(C(=O)C=Cc2ccc([N+](=O)[O-])cc2)cc1	x	n	n	n	x	x
Cn1c(SCc2ccc(C(=O)Nc3nccs3)cc2)nnc1-c1ccccc1	n	n	n	n	n	n
Cc1cc(C(=O)OCC(=O)N(C)c2ccccc2)c2ccccc2n1	x	n	n	n	x	n
COC(=O)c1ccc(NC(=O)CC2C(=O)N(c3ccccc3)C(=O)N2Cc2ccco2)cc1 (centres undefined)	x	n	x	n	x	n
C=CCn1c(=O)/c(=C/c2ccsc2)s/c1=C(\C#N)C(=O)NCCN1CCOCC1	x	n	60.3	n	x	x
Cn1c(=O)oc2cc(S(=O)(=O)Nc3ccccc3)ccc21	2.51µM	n	n	n	n	n
COc1ccccc1NC(=O)CSc1nc(N)c(C#N)cc1C#N	14µM	n	n	n	n	n
O=C(Nc1n[nH]c(=S)s1)c1ccco1	n	n	n	n	x	31.6µM
C[N+]12CCCCC1[C@@H](CO)CCC2 (some centres undefined)	n	n	n	n	4.47µM	n
O=S(=O)(Nc1nc2ccccc2nc1OCC(F)(F)F)c1cccs1	n	n	n	25.1µM	n	n
CCc1cc(=S)n2c([nH]c3ccccc32)c1C#N	n	n	n	n	n	28.2µM
Cn1c2ccccc2c(=O)c2ccc(NCCc3cccs3)cc21	x	n	n	n	x	10µM
COc1ccc(/C=N/NC(=O)c2[nH]nc3c2CCc2ccccc2-3)cc1OC	n	3.2µM	n	n	n	n
CCn1c(O)c(/C=N/N=C/c2ccc(OC)cc2)c2cc(C3=NNC(=O)CC3)ccc21	n	u	215	4.5µM	n	n
CC(=O)/C(C[N+]1(C)CCCCC1)=N\O	n	n	n	n	3.16µM	n
SMILES	PKM2 act	Vif-APOBEC3G blk	IL-2 act	Vif-A3F inh	GoLoco inh red	KAT2A inh
Oc1[nH]c2ccccc2c1N=Nc1ccc(F)cc1	n	u	191.1	u	n	n
NCCC[C@@H](CC(=O)N[C@@H]1CCNC[C@H]1C(=O)N[C@H](CC(=O)N[C@@H](CCC(=O)O)CC(=O)O)Cc1c[nH]c2ccccc12)NC(=O)C[C@H](Cc1c[nH]c2ccccc12)NC(=O)[C@@H]1CCCC[C@H]1N	x	x	x	x	n	x
Cc1cc(N2CCN(S(=O)(=O)c3ccc4ccccc4c3)CC2)n2ncnc2n1	17.8µM	n	n	n	n	n
c1ccc(CSc2ncnc3sccc23)cc1	u	n	n	n	n	n
Cc1csc(NC(=O)c2ccco2)n1	n	n	n	n	n	n
Cn1cnnc1Sc1cc(N2CCN(S(=O)(=O)c3ccccc3)CC2)ccc1[N+](=O)[O-]	0.224µM	n	n	n	n	n
COc1ccc(OC)c(NC(=O)C(CC(=O)O)NCc2ccco2)c1 (centres undefined)	n	n	n	n	n	3.16µM
O=c1/c(=C\c2ccc(O)cc2)sc2nc(-c3ccccc3)c(-c3ccccc3)n12	n	n	99.4	n	n	n
Cc1ccc(S(=O)(=O)c2cc3ccccc3oc2=Nc2ccc3c(c2)OCO3)cc1	u	n	n	22.4µM	n	n
O=C(NC1CCCCC1)C(C1CC1)n1c(=O)c(-c2cc3ccccc3[nH]2)nc2ccccc21 (centres undefined)	x	x	n	x	x	x
Cc1cccc(NC(=O)CSCC(=O)Nc2sccc2C#N)c1	x	n	n	n	x	n
Cc1ccc(NC(=O)c2ccc(NCCCN3CCC(C)CC3)c([N+](=O)[O-])c2)cc1F	n	n	u	10µM	n	n
CC1=CC(C)(C)N(C(=O)CSc2nnc(N)s2)c2c(C)cc(C)cc21	n	n	n	n	n	3.98µM
CN(C)/C=C1\C=Cc2ccccc21	x	n	x	x	x	x
Cc1cc(C)nc(SCc2nnc(SCC#N)n2-c2cccc(Cl)c2)n1	n	n	n	n	n	n
CC1(C(=O)Nc2ccc3c(c2)OCCO3)CCN1Cc1ccc2ccccc2c1 (centres undefined)	x	n	n	x	x	x
Cc1nn(CCC(=O)N2CCN(S(=O)(=O)c3ccccc3)CC2)c(C)c1C	11.2µM	n	n	n	x	n
COCC(=O)N1CCC2(CCN(Cc3nccs3)CC2)CC1	x	x	x	x	n	n
COC(=O)c1ccccc1N1CCS(=O)(=O)CC1	n	n	n	n	n	n
Cc1cc(C)c2c(-n3cccc3)c(C(=O)NNS(=O)(=O)c3ccccc3)sc2n1	n	n	n	n	n	n
CCc1cccc(NS(=O)(=O)c2ccc3c(c2)oc(=O)n3C)c1	3.16µM	n	n	n	n	n
Cc1sc(-n2c(C)cc(/C=C3\SC(=S)NC3=O)c2C)c(C#N)c1C	n	n	n	u	n	u
CC(=O)c1ccc(NC(=O)c2ccc(CSc3ccccc3)o2)cc1	n	n	n	n	n	n
